From PubChem BioAssay (NCATS)
Records with an inconclusive call do not appear. Entries that show only a call come without a potency. A number with no mark means an inactive call. Activity calls are given as the source filed them. Calls come from the whole dose curve; as a rule, active = well fitted curve in the direction sought with a large enough effect; inconclusive = small, poorly fitted or top-dose-only effect, or another doubt; inactive = no such curve, though single readings can be large; an effect the other way counts as inactive or inconclusive.

Key:
[1] = Quantitative highthroughput screen to assess conditional lethalithy of NOMO1 cells grown in RPMI1640 with dialyzed fetal bovine serum (RPMI+ds) (AID 1963877); note: nearly all actives have a fitted effect of over 30% in size; note: potency is the fitted concentration of half-maximal effect; for viability: series mostly up to about 46 µM
Method in brief: (§1)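 Each medium arm—HPLM with 10% dialyzed FBS, or RPMI1640 with 5 mM glucose and 10% untreated or dialyzed FBS—was screened against an 11-point, 3-fold compound titration for 48 h at 37 °C, with CellTiter-Glo luminescence as endpoint.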

[2] = Quantitative highthroughput screen to assess conditional lethalithy of NOMO1 cells grown in Human Plasma-Like Medium with dialyzed fetal bovine serum (HPLM+ds) (AID 1963878); note: nearly all actives have a fitted effect of over 35% in size; note: potency is the fitted concentration of half-maximal effect
Method in brief: as §1

[3] = Quantitative highthroughput screen to assess conditional lethalithy of P12 Ichikawa cells grown in Human Plasma-Like Medium with dialyzed fetal bovine serum (HPLM+ds) (AID 1963879); settings: Potency: viability; note: nearly all actives have a fitted effect of over 35% in size; note: potency is the fitted concentration of half-maximal effect; for viability: series mostly up to about 46 µM
Method in brief: as §1

[4] = Quantitative highthroughput screen to assess conditional lethalithy of P12 Ichikawa cells grown in RPMI1640 with dialyzed fetal bovine serum (RPMI+ds) (AID 1963880); settings: Potency: P12-Ichikawa viability; note: nearly all actives have a fitted effect of over 35% in size; note: potency is the fitted concentration of half-maximal effect
Method in brief: as §1

[5] = Quantitative highthroughput screen to assess conditional lethalithy of P12 Ichikawa cells grown in RPMI1640 with untreated serum (RPMI+s) (AID 1963881); settings: Potency: viability; note: nearly all actives have a fitted effect of over 35% in size; note: potency is the fitted concentration of half-maximal effect; for viability: series mostly up to about 46 µM
Method in brief: as §1

[6] = Quantitative highthroughput screen to assess conditional lethalithy of SEM cells grown in Human Plasma-Like Medium with dialyzed fetal bovine serum (HPLM+ds) (AID 1963882); note: nearly all actives have a fitted effect of over 35% in size; note: potency is the fitted concentration of half-maximal effect; for viability: series mostly up to about 46 µM
Method in brief: as §1

[7] = Quantitative highthroughput screen to assess conditional lethalithy of SEM cells grown in RPMI1640 with unreated serum (RPMI+s) (AID 1963883); note: nearly all actives have a fitted effect of over 35% in size; note: potency is the fitted concentration of half-maximal effect
Method in brief: as §1

[8] = Quantitative highthroughput screen to assess conditional lethalithy of SEM cells grown in RPMI1640 with dialyzed fetal bovine serum (RPMI+ds) (AID 1963884); note: nearly all actives have a fitted effect of over 35% in size; note: potency is the fitted concentration of half-maximal effect; for viability: series mostly up to about 46 µM
Method in brief: as §1

[9] = Cellular viability qHTS for adrenocortical cancer (ACC) cell line SW-13 (AID 1963989); settings: SW-13 ACC cells viability, CellTiter-Glo, 48 h; activity (max response): hits give low values;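 note: cells grown in serum-free medium with ITS supplement; nearly all actives have a fitted effect of over 65% in size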
Method in brief: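 IC50 and maximal-response values come from four-parameter logistic fits of titration data. SW-13 cells in serum-free medium received compounds (up to 46 uM final) for 48 h before CellTiter-Glo luminescence.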

[10] = Cellular viability qHTS for adrenocortical cancer (ACC) cell line NCI-H295R (AID 1963990); note: nearly all actives have a fitted effect of over 60% in size
Method in brief: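 Adrenocortical carcinoma cells, suspended at 300 000 cells/mL in serum-free DMEM plus ITS, rested overnight before pin transfer of compound. After two days' incubation, ATP-dependent luminescence was recorded and curve-fitted.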

[11] = Quantitative highthroughput screen to assess conditional lethalithy of NOMO1 cells grown in RPMI1640 with untreated serum (RPMI+s) (AID 1963876); note: nearly all actives have a fitted effect of over 35% in size; note: potency is the fitted concentration of half-maximal effect
Method in brief: as §1

Row | SMILES | Potency [1] | Potency [2] | Potency [3] | Potency [4] | Potency [5] | Potency [6] | Potency [7] | Potency [8] | activity (max response) [9] | Potency [10] | Potency [11]
1 | COc1ccc(CCC(=O)Nc2nc3ccc(Cl)cc3s2)cc1OC | inactive | inactive | inactive | inactive | inactive | inactive | inactive | inactive | -11.7% | – | –
2 | NC(=O)c1cccc(N)c1 | inactive | inactive | inactive | inactive | inactive | inactive | – | – | -2.32% | inactive | –
3 | O=C(C[C@@H]1CC=CCCC(=O)O[C@H](c2ccccc2)CNC1=O)NCc1ccc(Cl)cc1 | inactive | inactive | inactive | inactive | inactive | inactive | inactive | inactive | – | – | –
4 | C[C@H](NCc1ccc2c(c1)nc(NC(=O)c1ccc(-c3cn[nH]c3)s1)n2CCc1ccccc1)C(C)(C)C | 6.62 µM (active) | 5.9 µM (active) | 11.8 µM (active) | 11.8 µM (active) | – | 0.469 µM (active) | 0.526 µM (active) | 0.0743 µM (active) | – | – | –
5 | NC(=O)NN=Cc1ccc([N+](=O)[O-])o1 | inactive | inactive | inactive | inactive | inactive | inactive | inactive | inactive | – | – | –
6 | Cc1cc(Nc2cc(N3CCN(C)CC3)nc(C=Cc3ccccc3)n2)n[nH]1 | 3.4 µM (active) | 3.03 µM (active) | 2.15 µM (active) | – | 3.03 µM (active) | 0.54 µM (active) | 0.54 µM (active) | 0.429 µM (active) | – | – | –
7 | CC=CC[C@@H](C)C(=O)[C@H]1C(=O)N[C@@H](C(C)C)C(=O)N(C)CC(=O)N(C)[C@@H](CC(C)C)C(=O)N[C@@H](C(C)C)C(=O)N(C)[C@@H](CC(C)C)C(=O)N[C@@H](C)C(=O)N[C@H](C)C(=O)N(C)[C@@H](CC(C)C)C(=O)N(C)[C@@H](CC(C)C)C(=O)N(C)[C@@H](C(C)C)C(=O)N1C | – | – | – | – | – | – | 14.8 µM (active) | – | – | – | inactive
8 | COC(=O)[C@]12CCC(C)(C)C[C@@H]1[C@@H]1C(=O)C=C3[C@@]4(C)C=C(C#N)C(=O)C(C)(C)[C@@H]4CC[C@@]3(C)[C@]1(C)CC2 | 8.33 µM (active) | 9.35 µM (active) | 9.35 µM (active) | 8.33 µM (active) | 9.35 µM (active) | – | 9.35 µM (active) | 6.62 µM (active) | – | – | –
9 | O=C1Nc2ccc(Cl)cc2C(C#CC2CC2)(C(F)(F)F)O1 (stereo unspecified) | inactive | inactive | inactive | – | – | inactive | inactive | – | – | – | –
10 | C=CCc1cccc(C=NNC(=O)CN2CCN(Cc3ccccc3)CC2)c1O | 16.6 µM (active) | 18.7 µM (active) | 16.6 µM (active) | 13.2 µM (active) | 14.8 µM (active) | 10.5 µM (active) | 16.6 µM (active) | 8.33 µM (active) | – | – | –
11 | C#C[C@]1(O)CC[C@@H]2[C@@H]3CCc4cc(O)ccc4[C@H]3CC[C@@]21C | – | – | – | 16.6 µM (active) | – | 14.8 µM (active) | – | 11.8 µM (active) | – | – | inactive
12 | Cc1cccc(C#Cc2ccccc2)n1 | inactive | inactive | inactive | inactive | inactive | inactive | inactive | 13.2 µM (active) | – | – | –
13 | N#Cc1ccnc(N2C(=O)CC[C@H]2C(=O)N(c2cncc(F)c2)[C@H](C(=O)NC2CC(F)(F)C2)c2ccccc2Cl)c1 | – | – | 1.48 µM (active) | – | 2.95 µM (active) | 3.31 µM (active) | 1.32 µM (active) | 3.31 µM (active) | 6.3% | inactive | 2.34 µM (active)
14 | CC1(C)O[C@H]2C[C@@H]3[C@H]4CCC5=CC(=O)C=C[C@]5(C)[C@@]4(F)[C@@H](O)C[C@]3(C)[C@]2(C(=O)CO)O1 | – | – | – | 0.264 µM (active) | 0.743 µM (active) | – | – | – | – | – | 9.35 µM (active)
15 | Cn1c2cc(S(C)=O)sc2c2cnn(Cc3cccc(N)c3)c(=O)c21 (stereo unspecified) | – | – | – | – | – | – | – | – | – | inactive | inactive
16 | O=C1NC(=O)C(=Cc2ccc3nccnc3c2)S1 | inactive | inactive | inactive | – | inactive | inactive | inactive | inactive | – | – | –
17 | CC=C(C(=CC)c1ccc(O)cc1)c1ccc(O)cc1 | inactive | inactive | inactive | inactive | inactive | inactive | – | – | – | – | –
18 | COc1ccc(CCC(=O)c2c(O)cc(O[C@@H]3O[C@H](CO)[C@@H](O)[C@H](O)[C@@H]3O[C@@H]3O[C@@H](C)[C@H](O)[C@@H](O)[C@@H]3O)cc2O)cc1O | – | – | – | – | inactive | inactive | inactive | inactive | – | – | 13.2 µM (active)
19 | O=C1C[C@@H](c2ccc(O)cc2)Oc2cc(O)cc(O)c21 | inactive | inactive | inactive | – | inactive | inactive | inactive | inactive | -16.9% | inactive | –
